Potency and activity, negative = inhibition data for 40 molecules are collected here from PubChem BioAssay (NCATS).

The source made the active and inactive calls. Where a call stands in place of a potency, no number is given. The call rests on the fitted dose curve; in most records, active means well fitted inhibition curve with a large enough effect; inconclusive means small, poorly fitted or top-dose-only effect; inactive means flat fitted curve, though single readings scatter.

This assay deals with Nanoluciferase (engineered Oplophorus gracilirostris luciferase). The experiment in a line: Primary Nanoluciferase (NLuc) qHTS assay for identification of artifact compounds. (AID 1845222). To be noted: NLuc-conditioned medium, Nano-Glo luminescence, 5 min; series mostly up to 54.1 µM. From the text:
PI: Alexander Tropsha Ph.D.
UNC Eshelman School of Pharmacy
University of North Carolina, Chapel Hill, North Carolina
Hits from high-throughput screening (HTS) of chemical libraries are often false positives due to their interference with the assay detection technology. In response to this problem, we generated the largest publicly available library of chemical liabilities and developed a free webtool to predict HTS artifacts, both of which are described herein. More specifically, we generated, curated, and integrated HTS datasets for thiol reactivity, redox activity, and luciferase (firefly and nano) activity. Using these curated datasets, we developed and validated several Quantitative Structure-Interference Relationship (QSIR) models to predict nuisance behavior. […] These models were employed for virtual profiling of the National Center for Advancing Translational Science's (NCATS) in-house library, and 256 compounds for each assay were selected for the experimental validation of nuisance behavior. The BA for these external predictions ranged from 58 to 78% for compounds within the applicability domains of the models. […] The models developed in this study, along with aggregation models previously developed by our group (SCAM Detective) were implemented in "Liability Predictor," an online tool which may be used as part of chemical library design or for triaging HTS hits. Both the models and the curated datasets are publicly available at https://liability.mml.unc.edu/.
SEQUENCE No. (e.g., 1, 2, 3, etc.); […] (e.g., Cells, Incubation, Reagent, etc.); VALUE; DESCRIPTION.
1; Reagent; 2 uL; Nanoluciferase media.
2; Compounds and control; 16 nL; Kalypsis pin tool (Wako USA) equipped with a 1536-well pin head.
4; Reagent; 2 uL; Luciferase enzyme.
6; Detection; Luminescence, ViewLux microplate reader.
NOTES (numbers refer to Sequence numbers above)
1. Medium was collected from the culture flasks of NLuc-expressing S16 cells (80% confluent) prior to cell plating, filtered through a 0.22um filter, and frozen at -20C prior to use. Media was diluted (1:55) and 2 uL was dispensed into all wells of a 1536-well assay plate (solid-bottom white plate; Greiner Bio One, Monroe, NC).
2. A Wako Pin-tool (Wako Automation, Richmond, VA) was used to transfer 16 nL of compounds (consisting of 7-plates in qHTS format, final concentration range 18.3 nM to 114 uM) or control Cilnidipine (final concentration range 623 nM to 80 uM).
3. 15 min. incubation at room temperature protected from light.
4. 2 uL of NLuc substrate (1:100 in Nano-Glo luciferase buffer; Nano-Glo luminescence assay, Promega, Madison, WI) was dispensed for a final assay volume of 4 uL.
5. Plates were centrifuged (121xg, 15 seconds) and incubated for 5 minutes.
6. Samples were read for luminescence on a ViewLux CCD imager (PerkinElmer). Data were normalized to no-enzyme (0% activity) and no-inhibitor (DMSO; 100%) controls and the resulting percent inhibition data were fitted to a 4-parameter Hill equation using NCATS in-house software.
For orientation: qHTS replaces the single test concentration by a dilution series.
Consider `C[C@@H]1CC[C@]2(C)C(C[C@@H](O)[C@H](O)[C@]23CO3)[C@@]1(C)CCc1ccoc1` (stereo not given in full), for which the Potency entry is “inactive”. Turning to `C=CC(C)(C)C1(CC2NC(=O)C3CCCN3C2=O)C(=O)Nc2cc3c(cc21)C=CC(C)(C)O3` (stereo not given), the Potency entry is “inactive”. Take `CC1CCC2(O1)C(C)(C)CC(O[C@@H]1O[C@H](CO[C@@H]3OC[C@](O)(CO)[C@H]3O)[C@@H](O)[C@H](O)[C@H]1O)CC2(C)O` (stereo not given in full): the Potency result was “inactive”. On to `CC1NC(=O)C(Cc2c[nH]c3ccccc23)NC1=O` (stereo not given), for which the Potency result was “inactive”. For `CC12CCC3C(C)(C)C(O)CCC3(C)C1Cc1c(oc(C(=O)O)cc1=O)O2` (stereo not given), the Potency result was “inactive”.

As to `Nc1nc(CC(=O)Nc2ccc(CCNCC(O)c3ccccc3)cc2)cs1` (stereo not given), the Potency entry was “inactive”. As for `CNC(=O)[C@H]1O[C@@H](n2cnc3c(NCc4ccc(N)c(I)c4)ncnc32)[C@H](O)[C@@H]1O`, the activity, negative = inhibition was -0.867% [at 11.6 µM] (inactive). For `CC(O)C(O)/C=C/C=C/C(=O)O[C@@H]1C=C2COC(=O)[C@]2(O)[C@@]2(C)CCCC(C)(C)C12` (stereo not given in full), the Potency result was “inactive”. On the same count and under the same terms, as for `CCOC(=O)c1c(C)nn(-c2cccc([N+](=O)[O-])c2)c1C`, the entry is “inactive”; as for `CC(NCc1ccc(OCc2cccc(F)c2)cc1)C(N)=O` (stereo not given), “inactive”; as for `OC[C@H]1O[C@@H](OC(CCCCc2ccc(O)cc2)CCc2ccc(O)cc2)[C@H](O[C@@H]2OC[C@](O)(CO)[C@H]2O)[C@@H](O)[C@@H]1O` (stereo not given in full), “inactive”.

Turning to `O=C1NC(=Nc2ccccc2F)S/C1=C\c1ccc(C(=O)O)cc1`, the Potency entry was “inactive”.

As for `CC1[C@@H](O)[C@@H](O)C2[C@]3(C)C(C[C@H]4OC(=O)[C@H](O)[C@]1(O)[C@@]24C)C(C)(O)C[C@H](O)[C@H]3O` (stereo not given in full), the Potency result was “inactive”. Still for that read-out and setting: as for `COc1cc(/C=C/C(=O)OC(C)(C)C(OC2OC(CO)C(O)C(O)C2O)C(=O)OCc2ccc(OC3OC(CO)C(O)C(O)C3O)cc2)ccc1O` (stereo not given), the entry is “inactive”. Regarding `COc1cc(CC(COC2OC(CO)C(O)C(O)C2O)c2cc(/C=C/CO)cc(OC)c2O)ccc1O` (stereo not given), the Potency result is “inactive”. In the case of `C=C(C)C1CC2(CO)C(=CC1=O)CCC(O)C2C` (stereo not given), the Potency entry was “inactive”.

On to `CCCCN(CCCC)C(=O)CN1C[C@H](c2ccc3c(c2)OCO3)[C@@H](C(=O)O)[C@@H]1c1ccc(OC)cc1`, for which the Potency result was “inactive”. Regarding `CON(C)C(=O)N1N=C(c2cc(F)ccc2F)S[C@@]1(CCCN)c1ccccc1`, the Potency entry is “inactive”.

Consider `C[C@@H]1C(=O)O[C@H]2CC34[C@H]5C[C@@H](C(C)(C)C)C36[C@@H](OC(=O)[C@@H]6O)OC4(C(=O)O5)[C@]21O` (stereo not given in full), for which the Potency entry is “inactive”. `COc1c(C)c2c(c(O)c1C/C=C(\C)CC/C=C(\C)CCC(=O)O)C(=O)OC2`: the Potency result is “inactive”. Consider `CC(=O)OC[C@@]12[C@H](O)C[C@@H](C)[C@]3(C[C@@H](c4ccoc4)OC3=O)[C@H]1C[C@H](O)C[C@]21CO1`, for which the Potency entry is “inactive”. For the molecule `OC[C@H]1O[C@@H](n2cnc3c2NC=NC[C@H]3O)C[C@@H]1O`, the Potency entry was “inactive”. In the case of `C=C1CC23CC1(O)CCC2C1=CC2OC(=O)C(C)(C2O)C1C3C(=O)O` (stereo not given), the Potency entry is “inactive”.

With `Nc1ccn([C@@H]2C(F)=C(CO)[C@@H](O)[C@H]2O)c(=O)n1`, the Potency result was “inactive”. Take `C[C@@H]1O[C@@H](O[C@@H]2[C@@H](O)[C@H](O[C@@H]3[C@@H](O)[C@@H](O)[C@H](O[C@H]4[C@H](OC(=O)[C@]56CCC(C)(C)C[C@H]5C5=CCC7[C@@]8(C)C[C@H](O)[C@H](O[C@@H]9O[C@H](C(=O)O)[C@@H](O)[C@H](O)[C@H]9O)[C@@](C)(CO)C8[C@H](O)C[C@@]7(C)[C@]5(C)CC6)OC[C@H](O)[C@@H]4O)O[C@H]3C)OC[C@H]2O)[C@H](O)[C@H](O)[C@H]1O` (stereo not given in full): the activity, negative = inhibition was 0.798% [at 11.6 µM] (inactive). `CC1CCC2C(C)(C)CC(C)(CO)C2(O)C1C(=O)O` (stereo not given): the Potency result is “inactive”.

Regarding `CC(=O)O[C@H]1C[C@@H]2[C@]3(CC[C@]4(C)[C@@H](C5(C)CCC(C(C)(C)O)O5)[C@@H](O)C[C@@]24C)C[C@@]32CC[C@H](O[C@@H]3OC[C@@H](O)[C@H](O)[C@H]3O)C(C)(C)[C@H]12` (stereo not given in full), the Potency result was “inactive”. The same measure, in the same setting: as for `CCC[C@@H]1C[C@@H](C(=O)N[C@@H]([C@H]2O[C@H](SC)[C@H](O)[C@@H](O)[C@@H]2O)[C@@H](C)O)N(C)C1`, the entry is “inactive”.

For `CCC(C)/C=C(C)/C=C/C1=CC2=C(Cl)C(=O)C(C)(OC(C)=O)C(=O)C2=CN1C1CCCCN(C(CCC(N)=O)C(=O)O)C1=O` (stereo not given), the Potency entry was “inactive”.

On to `CCC[C@@H]1C[C@@H](C(=O)N[C@@H]([C@H]2O[C@H](SC)[C@H](OP(=O)(O)O)[C@@H](O)[C@H]2O)[C@H](C)Cl)N(C)C1`, for which the Potency result was “inactive”. Take `CC1(C)CCC(C)(C)c2cc([C@@H](O)C(=O)Nc3ccc(C(=O)O)cc3F)ccc21`: the Potency result was “inactive”.

For the molecule `Cc1c(CN(C)C(=O)/C=C/c2cnc3c(c2)CCC(=O)N3)oc2ccccc12`, the Potency entry is “inactive”.

`COc1ccc([C@@H]2N[C@H](C(=O)O)Cc3c2[nH]c2ccccc32)cc1CN1CCN(c2ccccc2F)CC1`: the Potency entry was “inactive”. Turning to `Nc1c(Br)cc(Br)cc1CNC1CCC(O)CC1` (stereo not given), the Potency result was “inactive”.

For the molecule `C/C1=C\C[C@H](O[C@@H]2O[C@H](CO)[C@@H](O)[C@H](O)[C@H]2O)/C(C)=C/[C@H]2OC(=O)[C@H](C)[C@@H]2CC1`, the Potency result is “inactive”.

On to `CC1OC(O[C@H]2[C@@H](O)C[C@@]3(C)C([C@H](O)C[C@]4(C)C3CC=C3C5CC(C)(C)CC[C@]5(C(=O)OC5OC(CO)C(O)C(O)C5OC5OCC(OC6OCC(OC7OCC(O)C(O)C7O)C(O)C6O)C(OC6OCC(O)(CO)C6O)C5O)CC[C@]34C)[C@]2(C)CO)C(O)C(O)C1O` (stereo not given in full), for which the activity, negative = inhibition is 3.85% [at 11.6 µM] (inactive). For `OCC1OC(Oc2cc(O)c3c(c2)OC(c2ccc(O)cc2)C(O)C3)C(O)C1O` (stereo not given), the Potency result is “inactive”. Regarding `C[C@@H]1CC[C@]2(C(=O)O)CC[C@]3(C)C(=CCC4[C@]5(C)C(CC[C@]43C)C(C)(C)[C@@H](O)[C@H](O)[C@@H]5O)C2[C@]1(C)O` (stereo not given in full), the Potency entry is “inactive”. Consider `CC(=O)OC1C(O)CC(O[C@@H]2O[C@H](CO)[C@@H](O)[C@H](O)[C@H]2O)C2CCC3C(=O)OC(c4ccoc4)CC3(C)C21` (stereo not given in full), for which the Potency entry is “inactive”. In the case of `C[C@@H]1O[C@@H](O[C@H]2[C@H](O[C@H]3[C@H](O[C@H]4CC[C@@]5(C)C(CC[C@]6(C)C5CC=C5[C@@H]7CC(C)(C(=O)O)C[C@@H](O)[C@]7(C)CC[C@]56C)[C@@]4(C)CO)O[C@H](C(=O)O)[C@@H](O)[C@@H]3O)O[C@H](CO)[C@H](O)[C@@H]2O)[C@H](O)[C@H](O)[C@H]1O` (stereo not given in full), the activity, negative = inhibition is -2.21% [at 11.6 µM] (inactive).
